Only some compounds are listed: those with a hit (about 2.4% of all), similar ones and a draw of the others.
LEDGF integ inh: blockers of LEDGF/p75-dependent integrase strand transfer – biochemical, TR-FRET, high throughput, primary screen | HIV-1 integrase (with human LEDGF/p75) | TR-FRET IN-LEDGF/p75 DNA integration, Eu/Cy5 | inhibition, % at 3.7 µM | 370,000 compounds, 0.64% hits;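 active = inhibition above the screen-wide mean plus 3 SD, cut at about 13% in these data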;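 note: signal is the Cy5 over europium emission ratio at 671 and 618 nm; 0% = plate median of compound wells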
PLC-beta3 inh: human PLC-beta3 inhibitors, primary screen, biochemical, fluorescence; Purified PLC-beta3, fluorogenic substrate; AID 720704, 2013; inhibition, % at 12.2 µM; 370,000 compounds, 0.18% hits; in the data active = inhibition above about 11%;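 note: 0% = median of compound wells on plate and 100% = full blocker control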
MBD2 inh: inhibitors of MBD2 binding to methylated DNA, primary screen, biochemical, TR-FRET, DNA-binding domain, human; inhibition, % at 4.4 µM; MBD2 binding to methylated oligonucleotide; Methyl-CpG-binding domain protein 2 (Homo sapiens), Q9UBB5; 370,000 compounds, 0.31% hits; AID 686964, 2013; in the data active = inhibition above about 13%
Target sequence (Q9UBB5 whole entry, looked up, the tested form may be a part): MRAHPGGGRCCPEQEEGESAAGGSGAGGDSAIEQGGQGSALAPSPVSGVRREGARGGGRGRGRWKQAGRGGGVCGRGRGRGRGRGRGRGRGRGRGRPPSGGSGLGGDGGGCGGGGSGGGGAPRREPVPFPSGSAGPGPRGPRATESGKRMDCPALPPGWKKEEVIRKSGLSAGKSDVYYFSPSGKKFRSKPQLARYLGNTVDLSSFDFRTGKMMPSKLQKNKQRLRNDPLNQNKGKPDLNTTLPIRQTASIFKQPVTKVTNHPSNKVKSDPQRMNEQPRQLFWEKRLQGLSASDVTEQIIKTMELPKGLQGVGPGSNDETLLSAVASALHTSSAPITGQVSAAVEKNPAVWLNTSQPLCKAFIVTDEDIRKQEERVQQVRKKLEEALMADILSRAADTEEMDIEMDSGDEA
UHRF1 binding: UHRF1 methylated DNA binding inhibitors, primary screen, counter-screen for MBD2 inhibitor project, biochemical, TR-FRET, human UHRF1, single concentration. UHRF1 binding to methylated oligo. inhibition, % at 4.4 µM. AID 687016, 2013. E3 ubiquitin-protein ligase UHRF1 (Homo sapiens), Q96T88. 370,000 compounds, 0.75% hits; in the data active = inhibition above about 21%;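 note: UHRF1 SRA domain binding a hemimethylated CpG hairpin DNA probe; 0% = median of test compound wells and 100% = reference inhibitor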
PLC-gamma1 inh: PLC-gamma1 enzyme inhibitors, primary screen, biochemical, fluorescence, purified enzyme | 1-phosphatidylinositol 4,5-bisphosphate phosphodiesterase gamma-1 (Homo sapiens), P19174 | inhibition, % at 12.2 µM | 370,000 compounds, 0.84% hits | fluorogenic substrate; in the data active = inhibition above about 9.5%
IN multimer up: HIV-1 IN multimer formation enhancers, counter-screen for LEDGF/p75 integration inhibitor project, biochemical, TR-FRET | activation, % at 7.7 µM | 2,000 compounds, 17% hits | TR-FRET HIV-1 integrase multimerization | shares compounds with LEDGF integ inh; in the data active = activation above about 8.9%
TR-FRET interf: TR-FRET optical interference artefacts, confirmation, artefact control for LEDGF/p75-dependent integration inhibitor project, biochemical, HIV-1 IN multimerization; shares compounds with LEDGF integ inh; TR-FRET optical interference counterscreen; inhibition, % at 7.7 µM; 2,000 tested, under 10 active;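 active = inhibition above the mean over all tested compounds plus 3 SD, which no compound reached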;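 note: 0% = integrase with antibodies and DMSO and 100% = antibodies without integrase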
IN-LEDGF confirm: inhibitors of HIV-1 IN-LEDGF/p75 DNA integration, confirmation, biochemical, TR-FRET | TR-FRET LEDGF/p75-dependent HIV-1 integration | inhibition, % at 3.7 µM | 2,000 compounds, 36% hits | shares compounds with LEDGF integ inh; in the data active = inhibition above about 14%
* = called active by the depositor; i = inactive; · = no result shown.

SMILES	LEDGF integ inh	PLC-beta3 inh	MBD2 inh	UHRF1 binding	PLC-gamma1 inh	IN multimer up	TR-FRET interf	IN-LEDGF confirm
O=C(c1ccccc1)c1cccc(NC(=O)c2ccc(Br)o2)c1	18*	1	-4	-1	2	-2	10	-4
COc1ccc(Cn2nnnc2CN2CCN(c3ccc(OC)cc3)CC2)cc1	0	3	-2	-3	-1	·	·	·
CCCCn1c(N)c(N(CC(C)C)C(=O)C2CC(=O)N(Cc3ccccc3)C2)c(=O)[nH]c1=O (stereo not drawn)	-1	-11	2	-1	4	·	·	·
Cc1cccc(/N=C/c2sc3ccccc3c2O)n1	50*	-25	-4	0	-12	8	-41	-1
O=C(NC1CCCCN(Cc2cccc(C(F)(F)F)c2)C1=O)c1ccc(-c2ccccc2)cc1 (stereo not drawn)	-1	-2	2	-1	-1	·	·	·
O=C(NCCNCc1ccc(F)cc1)c1ccco1	22*	2	-3	1	-1	0	-2	-2
Cc1ccc(S(=O)(=O)/N=C(/Nc2cccc(C(=O)O)c2)c2ccccc2)cc1	0	-4	-5	1	0	·	·	·
Oc1ccc(Nc2ccccc2F)c2cccnc12	34*	-55	-16	-3	-38	2	-8	1
COCCn1c(C)cc(C(=O)CSc2nnc3ccccn23)c1C	15*	-16	2	3	-14	-2	10	33*
CN(C)c1ccc(NC(=O)C2C3C=CC(C3)C2C(=O)O)cc1 (stereo not drawn)	50*	-6	-9	21*	1	-2	11	2
CCCOc1ccccc1Cn1c(=O)oc2ccc(C)cc21	-5	0	4	4	-1	·	·	·
COc1ccc(OC)c(/C=N/NC(=O)CCc2ccc(O)c(O)c2)c1	58*	-496	1	-1	-409	2	-8	2
CCCCNC(=O)C1c2ccccc2OCC(=O)N1Cc1ccccn1 (stereo not drawn)	30*	-1	2	0	1	-3	14	3
CC(C)C[C@H]1COc2cccc(N3CCCC3)c2S(=O)(=O)N1C	2	-7	-1	-2	-4	·	·	·
OCCN(CCO)CC(O)COc1ccc(Br)cc1 (stereo not drawn)	9	8	-5	-2	5	·	·	·
Cc1ccc(CNc2ncnc3ccc(-c4ccc(CO)o4)cc23)o1	19*	-353	-3	-2	-273	6	-29	5
CC1CCCCC1N(C(=O)c1cc(C2CC2)on1)C1CCCCC1 (stereo not drawn)	0	-2	-3	-1	0	·	·	·
C[C@H]1[C@@H](C(=O)N2CCCC2)Cc2nc3ccccc3nc2C[C@@H]1c1ccccc1	2	-4	-1	-4	-3	·	·	·
CCCC(=O)N(Cc1cc(=O)[nH]c2ccccc12)c1ccc(C)cc1C	4	3	7	2	5	·	·	·
c1nc(NCC2CCCCO2)c2cc(-c3ccc4c(c3)OCO4)ccc2n1 (stereo not drawn)	-2	-150	4	0	-109	·	·	·
O=C1C=CC(=O)c2c(O)c(N3CCN(CCOCCO)CC3)c(Br)c(O)c21	50*	-51	10	40*	-27	99*	-352	83*
CCN(C[C@H]1[C@@H](c2ccc(C3=CCCC3)cc2)[C@H](CO)N1Cc1ccccn1)S(=O)(=O)c1ccccc1[N+](=O)[O-]	-3	-12	1	-2	-5	·	·	·
CCC(=Nc1ccc(N)cc1)C1=C(O)C(C(=O)OC)C(C)(C)CC1=O (stereo not drawn)	32*	-24	-2	21*	-14	20*	-72	7
C=CCNC(=O)c1ccc(N(CC=C)S(C)(=O)=O)cc1	0	5	-1	7	5	·	·	·
CC(=NNC1=NCCN1)c1cnn(C2=NCCN2)c1C	18*	2	-2	-1	1	1	-3	-1
SMILES	LEDGF integ inh	PLC-beta3 inh	MBD2 inh	UHRF1 binding	PLC-gamma1 inh	IN multimer up	TR-FRET interf	IN-LEDGF confirm
Cc1nc2nc(-c3ccccc3)cn2nc1C	-3	i	0	-6	i	·	·	·
Cc1ccc(C(=O)O)cc1N1C(=O)c2cccc3c([N+](=O)[O-])ccc(c23)C1=O	14*	i	0	19	i	3	-12	27*
COCc1c(C(=O)OCC(=O)NCCc2ccc(S(N)(=O)=O)cc2)oc2ccccc12	-6	-3	4	-1	2	·	·	·
C=CCN1C=C2C(=O)C(C)(OC(=O)c3cnc4ccccc4n3)C(=O)C=C2C=C1/C=C/COC (stereo not drawn)	25*	-34	-1	5	-21	2	-10	40*
CC(C)C[C@@H]1COc2cc(Br)ccc2S(=O)(=O)N1Cc1cn(Cc2ccccc2)nn1	-2	-3	0	0	3	·	·	·
O=C(CSc1nnc(SCc2ccc(Cl)cc2)s1)N1CCN(C(=O)c2ccco2)CC1	0	-1	3	4	1	·	·	·
c1ccn2c(c1)nc1c2nc2ccccn21	14*	i	-7	-6	i	5	-17	3
Cc1cc(O)c(N=Cc2cc3c(cc2[N+](=O)[O-])OCO3)cc1C	19*	-10	-2	0	1	6	-30	6
CCOc1cccc(=O)c2c(C)n(C)c(C)c12	14*	-22	-3	4	-15	4	-13	0
CN(C)c1ccc(N=C/C=C2\N(C)c3ccccc3C2(C)C)cc1	15*	-7	-19	-9	-3	6	-31	-10
COc1ccc(C2(c3ccc(OC)cc3)NC(=O)N(CC(=O)Nc3ccccc3)C2=O)cc1	3	-2	-5	0	0	·	·	·
NC(=O)Cn1c(=O)n(CCC(=O)NCCSCc2ccccc2)c(=O)c2ccccc21	64*	-6	3	1	0	-2	10	1
COC(=O)CCCCC1SCC2NC(=O)NC21 (stereo not drawn)	1	-1	0	1	2	·	·	·
Cn1ccnc1SCC(=O)c1cc2ccccc2o1	25*	-16	-4	-4	-14	7	-25	7

Bioassay records: PubChem BioAssay, The Scripps Research Institute Molecular Screening Center
